This test is described as follows: compound-DNA interaction, SYBR readout – biochemical, fluorescence, artefact control for HCV NS3 helicase inhibitor project, late-stage follow-up (AID 623970). Conditions: DNA binding, SYBR dye displacement fluorescence.

“And” between values parts separate entries of the source, which are not always exact repeats. Equal values may be shown once. A structure can be active in one record and inactive in another. The source made the active and inactive calls. No stated cut-off is given here; in the data, active means IC50 below about 90 µM; inactive means the rest.

Usually IC50 stands for the concentration at which inhibition is half-maximal. `Cc1ccc2c(sc(-c3ccc4c(c3)sc(-c3ccc5c(c3)sc(-c3ccc(N(C)C)cc3)[n+]5C)[n+]4C)[n+]2C)c1S(=O)(=O)O` (tested in a mixture with another compound): the IC50 was 61 µM (active).

`Cc1cc(C(O)(c2ccc(Nc3ccccc3)cc2)c2ccc(Nc3ccc(S(=O)(=O)O)cc3)cc2)ccc1N` (centres undefined): the half-inhibitory concentration (IC50) is 17 µM (active). The value for `Cc1ccc2nc(-c3ccc4nc(-c5ccc(NC(=O)c6ccc7nc(-c8ccc(NC(=O)OCC9c%10ccccc%10-c%10ccccc%109)cc8)sc7c6)cc5)sc4c3)sc2c1S(=O)(=O)O` was 22 µM (active); that for `Cc1ccc2nc(-c3ccc4nc(-c5ccc(NC(=O)c6cccc(Cl)c6)cc5)sc4c3)sc2c1S(=O)(=O)O` was > 100 µM (inactive). For the compound `CCOc1ccc2c(NNC(=O)c3cnccn3)c3c(nc2c1)CCCC3`, the IC50 was > 100 µM (inactive).

On to `CN1CCN(Cc2cc(CN3CCN(C)CC3)c(O)c(=O)c(CN3CCN(C)CC3)c2)CC1`, for which the half-inhibitory concentration (IC50) is 72 µM (active). On to `Cc1ccc2nc(-c3ccc4nc(-c5ccc(NC(=O)c6cc(F)cc(C(F)(F)F)c6)cc5)sc4c3)sc2c1S(=O)(=O)O`, for which the IC50 is > 100 µM (inactive).

Turning to `Cc1ccc2nc(-c3ccc(NC(=O)c4ccc(NC(=O)Nc5ccccc5)cc4)cc3)sc2c1S(=O)(=O)O`, the IC50 was > 100 µM (inactive). Turning to `Cc1ccc2nc(-c3ccc(NC(=O)c4ccc(NC(=O)c5ccc(N)cc5)cc4)cc3)sc2c1S(=O)(=O)O`, the IC50 is > 100 µM (inactive). The figure for `Cc1ccc2nc(-c3ccc4nc(-c5ccc(NC(=O)c6ccc7ncoc7c6)cc5)sc4c3)sc2c1S(=O)(=O)O` is 46 µM (active); for `O=C(CCCCCCC(=O)Nc1ccc(-c2nc3ccccc3[nH]2)cc1)Nc1ccc(-c2nc3ccccc3[nH]2)cc1` it is 14 µM (active); for `COc1cccc2c(=O)c3cc(Cl)cc(C(=O)Nc4cc(Cl)ccn4)c3[nH]c12` it is > 100 µM (inactive). Consider `CC(=O)Nc1ccc(-c2nc3ccc(-c4nc5ccc(C)c(S(=O)(=O)O)c5s4)cc3s2)cc1`, for which the IC50 was > 100 µM (inactive). Regarding `Cc1ccc2nc(-c3ccc4nc(-c5ccc(NC(=O)c6ccc(C(C)(C)C)cc6)cc5)sc4c3)sc2c1S(=O)(=O)O`, the IC50 is 16 µM (active). Take `Cc1ccc2nc(-c3ccc4nc(-c5ccc(NC(=O)c6cccc(C(F)(F)F)c6F)cc5)sc4c3)sc2c1S(=O)(=O)O`: the IC50 is > 100 µM (inactive).

For the compound `Cc1ccc2nc(-c3ccc4nc(-c5ccc(NC(=O)c6ccc(F)cc6)cc5)sc4c3)sc2c1S(=O)(=O)O`, the IC50 is > 100 µM (inactive).

In the case of `CCN(CC)c1ccc(-c2nc3ccc(-c4nc5ccc(C)c(S(=O)(=O)O)c5s4)cc3s2)cc1`, the IC50 is 26 µM (active). With `Cc1ccc2nc(-c3ccc4nc(-c5ccc(NC(=S)Nc6ccccc6)cc5)sc4c3)sc2c1S(=O)(=O)O`, the half-maximal inhibitory concentration (IC50) was 30 µM (active). Regarding `Cc1cc2sc(-c3ccc(N)cc3)nc2cc1S(=O)(=O)O`, the IC50 is > 100 µM (inactive). Consider `Cc1ccc2nc(-c3ccc4nc(-c5ccc(NC(=O)c6cccc7ccccc67)cc5)sc4c3)sc2c1S(=O)(=O)O`, for which the IC50 was 30 µM (active).

For the compound `NS(=O)(=O)c1ccc2nc(NC(=O)c3ccc4ncsc4c3)sc2c1`, the IC50 is > 100 µM (inactive).

Regarding `COC(=O)c1ccc(C(=O)Nc2ccc(-c3nc4ccc(-c5nc6ccc(C)c(S(=O)(=O)O)c6s5)cc4s3)cc2)cc1`, the IC50 was > 100 µM (inactive). Consider `Cc1ccc2nc(-c3ccc4nc(-c5ccc(N(C)C(=O)c6ccc7ccccc7c6)cc5)sc4c3)sc2c1S(=O)(=O)O`, for which the IC50 is > 100 µM (inactive). As for `Cc1ccc2nc(-c3ccc(N)cc3)sc2c1S(=O)(=O)O`, the IC50 was > 100 µM (inactive). Consider `Cc1ccc2nc(-c3ccc4nc(-c5ccc(NC(=O)c6ccc(Br)cc6)cc5)sc4c3)sc2c1S(=O)(=O)O`, for which the IC50 was 30 µM (active).

With `Cc1ccc2nc(-c3ccc4nc(-c5ccc(NC(=O)Nc6ccc(Cl)cc6)cc5)sc4c3)sc2c1S(=O)(=O)O`, the 50% inhibitory concentration (IC50) was 8 µM (active).

Regarding `Cc1ccc2nc(-c3ccc4nc(-c5ccc(NC(=O)Nc6ccc(F)cc6)cc5)sc4c3)sc2c1S(=O)(=O)O`, the IC50 was 74 µM (active). With `Cc1ccc2nc(-c3ccc4nc(-c5ccc(N)cc5)sc4c3)sc2c1S(=O)(=O)O`, the half-inhibitory concentration (IC50) was > 100 µM (inactive) and 23 µM (active).

Regarding `Cc1ccc2nc(-c3ccc4nc(-c5ccc(NC(=O)Nc6ccc(C(F)(F)F)cc6)cc5)sc4c3)sc2c1S(=O)(=O)O`, the IC50 was 18 µM (active). On to `Cc1ccc2nc(-c3ccc(NC(=O)c4ccc(NC(=S)Nc5ccccc5)cc4)cc3)sc2c1S(=O)(=O)O`, for which the IC50 was > 100 µM (inactive). The value for `Cc1ccc2nc(-c3ccc4nc(-c5ccc(NC(=O)c6ccc(Cl)cc6)cc5)sc4c3)sc2c1S(=O)(=O)O` was 31 µM (active); that for `CCN(CC)c1ccc(-c2nc3ccc(C)c(S(=O)(=O)O)c3s2)cc1` was > 100 µM (inactive); that for `Cc1ccc2nc(-c3ccc4nc(-c5ccc(NC(=O)c6ccc(C(F)(F)F)cc6)cc5)sc4c3)sc2c1S(=O)(=O)O` was 29 µM (active).

Consider `Cc1ccc2nc(-c3ccc4nc(-c5ccc(NC(=O)c6c(F)cccc6C(F)(F)F)cc5)sc4c3)sc2c1S(=O)(=O)O`, for which the IC50 was 64 µM (active).
